Rows were chosen to be rich in hits. Some 3.5% of all compounds tested hit in one or more screens of this group.
MITF inh: MITF inhibitors, primary screen, biochemical, AlphaScreen, human; Microphthalmia-associated transcription factor (Homo sapiens), O75030; AlphaScreen MITF homodimerization, bead proximity signal; inhibition, % at 2.6 µM; 650,000 compounds, 0.91% hits; in the data active = inhibition above about 50%
TEAD-YAP inh: TEAD-YAP interaction inhibition, primary screen, TEAD-YAP interaction inhibitor project, luminescence, HEK-TIYL cells | inhibition, % at 9.12 µM | 640,000 compounds, 1.4% hits | AID 1259422, 2018 | TEAD-Gal4/YAP UAS-luciferase luminescence; in the data active = inhibition above about 32%
FBW7 activator: FBW7 E3 ligase activators, primary screen, biochemical, AlphaScreen, human; normalized activity (activation), % at 26.1 µM; AlphaScreen FBW7–phospho-cyclin E peptide binding, activator screen; 650,000 compounds, 0.13% hits; F-box/WD repeat-containing protein 7 (Homo sapiens), Q969H0; in the data active = normalized activity above about 1.9%;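 also: purified mutant Fbw7 with reduced substrate affinity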
GPR151 ag: activators of human GPR151, primary screen, cell-based, PathHunter beta-arrestin, luminescence; G-protein coupled receptor 151 (Homo sapiens), Q8TDV0; PathHunter beta-arrestin GPR151 cells; activation, % at 11.2 µM; 650,000 compounds, 1% hits; AID 1508602, 2020; in the data active = activation above about 4.9%
Hits are given with their value; 0 = inactive; - = no result shown.

SMILES | MITF inh | TEAD-YAP inh | FBW7 activator | GPR151 ag
Cc1ccc(-c2[nH]nc3c2C(c2ccc4c(c2)OCO4)C(C#N)=C(N)O3)cc1 (stereo not drawn) | 0 | 0 | 0 | 0
COc1ccc(OCCCNCCO)cc1 | 0 | 40.5 | 0 | 0
CCOC(=O)c1ccc(NC(=O)c2ccnn2C)cc1 | 0 | 0 | 0 | 0
CC(=O)N(C1=C(Cl)C(=O)c2ccccc2C1=O)c1ccc(Br)cc1 | 0 | 0 | 0 | 0
COc1cccc(/C=N/NC(=O)CCCCC(=O)N/N=C/c2cccc(OC)c2)c1 | 0 | 74 | 0 | 0
Cc1noc(C)c1NC(=O)NC1Cc2ccccc2C1 | 0 | 0 | 0 | 0
COc1cccc(C(=O)N[C@H]2C[C@H]3C(=O)N[C@@H](C)C(=O)N3C2)c1 | 0 | 0 | 0 | 0
Cc1ccc2cc(-c3nc4ccccc4[nH]3)c(=O)oc2c1 | 0 | 0 | 2.4 | 0
COC(=O)c1ccc2c(c1)C1C=CCC1[C@@H](c1ccc(C(=O)O)cc1)N2 (stereo partly drawn) | 66 | 0 | 0 | 0
Cc1ccnc(NC(=O)Cn2nc([N+](=O)[O-])c(Br)c2C)c1 | 0 | 0 | 0 | 0
O=[N+]([O-])c1ccc2[nH]c(O)c(N=Nc3ccc(S(=O)(=O)O)cc3)c2c1 | 59.7 | 0 | 0 | 0
CC(=O)Nc1ccc(Nc2cc(C)nc(Nc3ccc4ncccc4c3)n2)cc1 | 0 | 0 | 0 | 0
N#CC1=C(N)OC2=C(C(=O)c3ccccc3C2=O)C1c1cccnc1 (stereo not drawn) | 0 | 0 | 0 | 0
Cc1cc2[nH]c(=O)c(=O)[nH]c2cc1S(=O)(=O)N(C)Cc1ccccc1 | 0 | 0 | 0 | 0
COc1cc(OC)cc(C2=NC3(CCCCC3)NC2=O)c1 | 0 | 0 | 2.1 | 0
CC(=O)C(C)n1c(CN2CCN(c3ccc(F)cc3)CC2)nc2c1c(=O)n(C)c(=O)n2C (stereo not drawn) | 0 | 0 | 0 | 0
CCOC(=O)C1=C(c2ccc(F)cc2)C(=O)c2ccccc2C1=O | 0 | 0 | 0 | 0
c1nc(NC2CC2)c2[nH]c(Nc3ccc(N4CCOCC4)cc3)nc2n1 | 0 | 34.7 | 0 | 0
O=C(NCCn1cc(SCC(=O)N2CCN(c3ccccc3)CC2)c2ccccc21)c1ccc(F)cc1 | 0 | 0 | 0 | 0
COCCN1C(=S)NC2c3ccccc3OC13CCCC23 (stereo not drawn) | 0 | 35.6 | 0 | 0
CC(=O)c1ccc(-c2nc(-c3cccc(NS(C)(=O)=O)c3)cnc2N)cc1 | 0 | 0 | 0 | 0
CC(=O)Nc1ncc(Cc2ccccc2F)s1 | 0 | 0 | 0 | 0
CC(=O)Nc1cccc(NC(=O)CSc2nc(-c3ccco3)cc(C(F)(F)F)n2)c1 | 0 | 42.0 | 0 | 0
COc1ccc(-c2nnc(SCC(=O)OCC(=O)Nc3ccccc3C#N)o2)cc1 | 0 | 67 | 0 | 0
Cc1cccc2cc(CN(CCO)C(=O)Nc3ccc(F)cc3)c(=O)[nH]c12 | 0 | 0 | 2.3 | 0
SMILES | MITF inh | TEAD-YAP inh | FBW7 activator | GPR151 ag
Fc1ccc(Nc2nc3nonc3nc2Nc2ccccc2F)cc1 | 0 | 82.6 | 0 | 0
COc1cc(NC(=S)NC(=O)/C=C/c2ccco2)ccc1NC(=O)c1ccco1 | 0 | 48.8 | 0 | 0
CCOC(=O)c1ccc(CN(Cc2ccccc2C)S(=O)(=O)c2ccc(NC(C)=O)cc2)cc1 | 0 | 0 | 0 | 0
Cc1ccc2[nH]cc(S(=O)(=O)c3ccc(F)cc3)c(=O)c2c1 | 0 | 0 | 0 | 0
C/C(=N\NC(=S)NC(C)C)c1ccc(C#N)cc1 | 0 | 0 | 0 | 0
O=C(O)C1Nc2c(C(=O)N3CCOCC3)cccc2C2C=CCC12 (stereo not drawn) | 58 | 0 | 0 | 0
CC(Nc1ncnc2ccc(Br)cc12)c1ccccc1 (stereo not drawn) | 0 | 34 | 0 | 0
O=C(NC(=S)Nc1ccccc1)c1ccc([N+](=O)[O-])cc1 | 0 | 0 | 0 | 0
COc1ccc(NC(=O)c2cc3ccc(O)cc3oc2=Nc2ccc(C(=O)O)cc2)cc1 | 0 | 36.2 | 0 | 0
C/C(=N\Nc1ncc(Cl)cc1Cl)c1ccccn1 | 0 | 82 | 0 | 0
CC1(C)CC(=O)N(CC(=O)O)c2ccccc2S1(=O)=O | 0 | 0 | 0 | 0

Screens from PubChem.
